Pf growth 96h: Primary qHTS for delayed death inhibitors of the malarial parasite plastid, 96 hour incubation; P. falciparum luciferase reporter growth, 96 h; Potency, µM (series often up to 28.7 µM), for the others: top-dose activity change, negative = inhibition, most hits filed as inhibitors; AID 504834, 2011; actives 6.9% (n = 320,000); further: potency means the concentration at half of the fitted maximal effect
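Parasite growth measured via integrated firefly luciferase reporter in P. falciparum. Infected erythrocytes at 2% hematocrit, 0.05% parasitemia final were treated 96 hours at 37 C under 5% CO2, and luminescence was read.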
Sm TGR inh: qHTS Assay for the Inhibitors of Schistosoma Mansoni Peroxiredoxins; Schistosoma mansoni thioredoxin glutathione reductase (TGR), Q962Y6; Potency, µM (highest dose often 114 µM), inactives show at the top dose activity change, negative = inhibition, hits mostly inhibitors; AID 485364, 2010; actives 3% (n = 360,000); purified TGR, DTNB reduction, TNB absorbance 405 nm; further: potency means the concentration at half of the fitted maximal effect; nearly all actives have a fitted effect of over 60% in size
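Kinetic colorimetric format: TGR-catalysed, NADPH-driven DTNB reduction monitored via TNB absorbance. Enzyme dispensed at 20 nM; compound exposure 15 min at room temperature before reaction start.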
Giardia FBPA inh-1: qHTS Assay for Inhibitors of Fructose-1,6-bisphosphate Aldolase from Giardia Lamblia. purified Giardia FBPA. actives 0.71% (n = 290,000). Potency, µM (titrated, usually from 59.6 µM), without a hit: top-dose activity, negative = inhibition, usual class: inhibitors; further: potency means the concentration at half of the fitted maximal effect; nearly all actives have a fitted effect of over 55% in size
Target sequence (A8B2U2 whole entry, looked up): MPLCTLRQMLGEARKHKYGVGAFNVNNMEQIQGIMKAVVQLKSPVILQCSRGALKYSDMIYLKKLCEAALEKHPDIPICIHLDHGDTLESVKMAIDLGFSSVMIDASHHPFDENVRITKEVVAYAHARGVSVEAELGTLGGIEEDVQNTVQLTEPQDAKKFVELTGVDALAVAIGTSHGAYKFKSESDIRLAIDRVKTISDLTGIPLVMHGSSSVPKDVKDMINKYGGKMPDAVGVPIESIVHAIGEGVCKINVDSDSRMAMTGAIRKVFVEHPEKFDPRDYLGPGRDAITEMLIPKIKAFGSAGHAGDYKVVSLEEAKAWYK
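40 nM FBPA preincubated 10 min at RT with compound (up to 57.5 uM final), then substrate plus GAPDH/TPI/NAD/arsenate coupling and diaphorase/resazurin added. Fluorescence read after 20 min at RT, 525/598 nm.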
Pf growth 48h: Primary qHTS for delayed death inhibitors of the malarial parasite plastid, 48 hour incubation; P. falciparum luciferase growth in erythrocytes, 48 h; Potency, µM (titrated, usually from 28.7 µM), for inactives: at the highest dose activity change, negative = inhibition, actives largely listed as inhibitors; actives 5.9% (n = 310,000); further: potency means the concentration at half of the fitted maximal effect
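Luciferase-expressing P. falciparum in infected erythrocytes (2% hematocrit, 0.1% parasitemia final) in RPMI 1640/0.5% Albumax were exposed to compound for 48 hours at 37 C, 5% CO2; growth read as luminescence.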
HCMV inh: qHTS Assay for inhibitors of the human cytomegalovirus (HCMV). AID 1259415, 2018. actives 4.5% (n = 410,000). HFF cells, HCMV-luciferase reporter, 72 h; active compounds read low. activity change, negative = inhibition, % at 57.5 µM; in the data active means activity change below about -60%; inconclusive means no clear call, values can overlap the other calls; inactive means above about -39%
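Screen run at 2 compound doses on HFFs infected with reporter HCMV, MOI 1 PFU/cell. Luciferase activity from cell lysates at 72 h post infection gave inhibition relative to buffer-only and Salinomycin wells.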
Giardia growth: qHTS Assay for Inhibitors of Fructose-1,6-bisphosphate Aldolase from Giardia Lamblia: Giardia lamblia growth inhibition; shares compounds with Giardia FBPA inh-1; Giardia lamblia trophozoite growth inhibition; Potency, µM (highest dose often 57.5 µM), without a hit: at the top dose activity change, negative = inhibition, most hits filed as inhibitors; actives 5% (n = 1,500); AID 2785, 2010;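 further: potency means the concentration at half of the fitted maximal effect; trophozoites exposed to compound for 48 h at 37 °C; nearly all actives have a fitted effect of over 70% in size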
Mammal cell tox: qHTS Assay for Inhibitors of Fructose-1,6-bisphosphate Aldolase from Giardia Lamblia: Mammalian cellular toxicity; shares compounds with Giardia FBPA inh-1; mammalian cell viability counter-screen, qHTS; Potency, µM (series often up to 57.5 µM), inactives show at the top dose viability change, negative = toxicity, actives largely listed as inhibitors; actives 4% (n = 1,500);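 further: Chinese hamster ovary cells used as mammalian cytotoxicity surrogate; viability measured as cellular ATP by luminescence; potency means the concentration at half of the fitted maximal effect; compound exposure lasted 48 h before reading; nearly all actives have a fitted effect of over 60% in size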
Giardia FBPA inh-2: qHTS Assay for Inhibitors of Fructose-1,6-bisphosphate Aldolase from Giardia Lamblia: Primary screen confirmation. Potency, µM (top dose mostly 57.5 µM), without a hit: top-dose activity change, negative = inhibition, usual class: inhibitors. actives 5% (n = 1,500). purified Giardia aldolase enzyme activity, qHTS. AID 2787, 2010. shares compounds with Giardia FBPA inh-1; further: potency means the concentration at half of the fitted maximal effect; nearly all actives have a fitted effect of over 45% in size
Rabbit FBPA inh: qHTS Assay for Inhibitors of Fructose-1,6-bisphosphate Aldolase from Giardia Lamblia: Rabbit FBPA Selectivity. shares compounds with Giardia FBPA inh-1. Rabbit muscle FBPA enzyme inhibition, selectivity counter-screen. Potency, µM (series often up to 57.5 µM), for inactives: at the top dose activity, negative = inhibition, usual class: inhibitors. actives 4% (n = 1,500). AID 2794, 2010; further: potency means the concentration at half of the fitted maximal effect; nearly all actives have a fitted effect of over 60% in size
Target sequence (P00883 whole entry, looked up): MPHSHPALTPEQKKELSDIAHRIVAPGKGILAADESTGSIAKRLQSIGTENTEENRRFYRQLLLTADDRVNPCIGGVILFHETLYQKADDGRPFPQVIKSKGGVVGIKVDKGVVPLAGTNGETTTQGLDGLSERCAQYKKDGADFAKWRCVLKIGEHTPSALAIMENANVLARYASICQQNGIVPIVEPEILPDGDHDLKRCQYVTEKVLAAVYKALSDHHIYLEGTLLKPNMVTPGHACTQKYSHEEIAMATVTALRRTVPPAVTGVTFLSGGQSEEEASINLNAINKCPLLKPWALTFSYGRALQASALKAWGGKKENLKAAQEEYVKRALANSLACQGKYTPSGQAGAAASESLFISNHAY
GAPDH coupling: qHTS Assay for Inhibitors of Fructose-1,6-bisphosphate Aldolase from Giardia Lamblia: Coupling assay counterscreen confirmation. AID 2795, 2010. actives 6% (n = 1,500). GAPDH coupling enzyme counterscreen, biochemical, qHTS. shares compounds with Giardia FBPA inh-1. Potency, µM (top dose mostly 57.5 µM), without a hit: top-dose activity change, negative = inhibition, hits mostly inhibitors; further: potency means the concentration at half of the fitted maximal effect; nearly all actives have a fitted effect of over 55% in size
Starred values were filed as active, the others as inactive; u = inconclusive; x = no result given; [ ] = another dose, or the depositor's remark. A selection: hits, their analogues and other compounds. The true share with any hit is near 14%. Unless noted, the call rests on the fitted dose curve; in most records, active means well fitted curve in the direction sought with a large enough effect; inconclusive means small, poorly fitted or top-dose-only effect, or another doubt; inactive means no such curve, though single readings can be large; an effect the other way counts as inactive or inconclusive. On the % scale 0 is the no-effect control and ±100 the full control effect.

SMILES	Pf growth 96h	Sm TGR inh	Giardia FBPA inh-1	Pf growth 48h	HCMV inh	Giardia growth	Mammal cell tox	Giardia FBPA inh-2	Rabbit FBPA inh	GAPDH coupling
O=C(C1=C[C@H](c2ccc(C(F)(F)F)cc2)C[C@H](OCc2ccc(CO)cc2)O1)N1CCOCC1	16%	u	7%	-6%	4	x	x	x	x	x
Cc1cc(C)c(S(=O)(=O)/N=C2/C=C(Sc3ncn[nH]3)C(=O)c3ccccc32)cc1C	10µM*	0.32µM*	0.79µM*	1.7µM*	-100*	14µM*	20µM*	6.3µM*	7.1µM*	5µM*
CCN1CCN(CCOCCOc2ccccc2)CC1	0%	4%	25µM*	7%	-12	u	0%	4%	0%	14%
Nn1cnnc1N/N=C/c1ccc(Cl)c([N+](=O)[O-])c1	u	u	13µM*	u	14	-13%	7%	u	u	u
CCOc1ccccc1NS(=O)(=O)c1c(C)noc1C	-15%	-17%	13µM*	-11%	6	-28%	0%	u	u	40µM*
CCC(Cn1nnc2ccccc2c1=O)NC(=O)Nc1cc(C)cc(C)c1 (centres undefined)	x	-4%	x	x	106	x	x	x	x	x
CC(=O)Nc1ccc(S(=O)(=O)NNC(=S)NCC2CCCO2)cc1 (centres undefined)	u	u	13µM*	0%	6	133%	2%	11%	9%	11%
O=C(Nc1ccccc1C(F)(F)F)c1cc(-c2ccco2)on1	7%	-10%	-1%	36%	-30	x	x	x	x	x
COc1ccc(OCc2nn[nH]n2)cc1	u	-13%	25µM*	48%	33	u	-6%	12%	7%	22%
Cc1ccc(OC(=O)CSc2nnc(-c3ccc4c(c3)OCO4)o2)c(C)c1	x	-2%	x	x	-7	x	x	x	x	x
COc1cc(C(CCN2CCOCC2)c2c(OC)cc(OC)c3c2OC(=O)CC3c2ccc(N(C)C)cc2)cc(OC)c1OC (centres undefined)	u	-16%	-9%	u	20	x	x	x	x	x
CCOC(=O)CSC1=C(C#N)C(C)C2=C(CCCC2=O)N1 (centres undefined)	-18%	-30%	16µM*	14%	12	-12%[10.4 µM]	-12%	-8%	1%	6%
CC(=O)Nc1cccc(-c2csc(NCc3ccccc3)n2)c1	10µM*	-7%	20µM*	u	-16	18%	-7%	8%	8%	5%
COc1ccc(CN2CCN(Cc3ccc(C)cc3)CC2)c(OC)c1	137%	-23%	14µM*	-21%[0.00184 µM]	-10	19%	1%	3%	1%	-2%
Cc1ccc(N(C(=O)c2snc(C(N)=O)c2N)C(C(=O)NC2CCCC2)c2ccncc2)cc1 (centres undefined)	18%	-6%	0%	u	u	x	x	x	x	x
COc1ccnc(N2CCN(c3cccc(C(F)(F)F)c3)CC2)c1C#N	49%	7%	7%	16%	6	x	x	x	x	x
CCOC(=O)c1c(NC(=O)C2CC(Cl)=CCC2C(=O)O)sc2c1CC(C)(C)OC2 (centres undefined)	-12%	x	17%	-18%	u	x	x	x	x	x
Nn1cnnc1N/N=C/c1cccc(Cl)c1Cl	-7%	14%	u	0%	-12	-4%[38.3 µM]	-7%	9.2µM*	12µM*	15µM*
CCN(CC)c1ccc(C=C2C(=O)NC(=S)NC2=O)cc1	31%	16µM*	14µM*	-15%	-29	14µM*	0%	-10%	-1%	5%
CCc1nnc(N/N=C/c2ccc(N3CCC(C)CC3)c([N+](=O)[O-])c2)n1N	-19%	-3%	7.1µM*	u	-19	u	-7%	u	-24%	-27%
C[C@H](CO)N1C[C@H](C)[C@@H](CN(C)Cc2ccc(Cl)c(Cl)c2)OCc2cnnn2CCCC1=O	x	x	x	x	-17	x	x	x	x	x
CCNC(=S)N/N=C(\C)c1ccco1	u	u	18µM*	8%	u	6%	-3%	7%	5%	6%
Nc1ncnc(NNC(=O)CNC(=O)c2c(F)cccc2Cl)c1[N+](=O)[O-]	24%	8%	16µM*	-11%	13	-16%	-3%	-2%	5%	0%
CCc1ccc(N(C(=O)c2ccco2)C(C(=O)NC2CCCC2)c2cccnc2)cc1 (centres undefined)	u	0%	6%	u	u	x	x	x	x	x
CC(=O)NC1C(=O)SC1(C)C (centres undefined)	43%	-2%	16µM*	23%	x	-10%	-5%	-22%	-4%	-3%
O=C(Nc1nnc(C2=COCCO2)o1)c1ccc(Cc2ccccc2)cc1	38%	2%	18µM*	13%	-26	u	-3%	2%	8%	-3%
